Experimental data reported in PubChem BioAssay (NCI).
This is part of a sample that, as a whole, favours compounds with a hit. Of some 79,000 tested, about 15% had one in any assay. The source made the active and inactive calls. Rule as the data show it: active = growth inhibition above about 70%; inactive = the rest.

Assay: NCI Yeast Anticancer Drug Screen. Data for the cln2 rad14 strain (AID 165);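 also: 0% = growth equal to vehicle treated cultures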
Details: S. cerevisiae cln2 rad14 strain, at 50.0 µM, stronger effect = higher value
Method in brief: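 Yeast carrying cln2 and rad14 alterations (cell cycle control and DNA damage repair) were exposed to compounds. Growth inhibition was measured against vehicle-treated controls.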

| SMILES | growth inhibition |
| --- | --- |
| CCOC(=O)C(=CNc1cc(C(F)(F)F)ccc1N1CCOCC1)C(=O)OCC | 18.6% (inactive) |
| COCC(=O)c1ccc(C#N)cc1 | -39% (inactive) |
| CC(=O)Nc1ccc(O)c([N+](=O)[O-])c1 | -36% (inactive) |
| CC1(C)C2CC3C(=CCCC3C(=O)O)C1C2 (configuration not stated) | 9.8% (inactive) |
| COc1cc(C(C#N)NNC(=O)c2ccccc2O)ccc1O (configuration not stated) | 17.6% (inactive) |
| O=C(On1nnc2ccccc2c1=O)c1ccccc1 | -7.25% (inactive) |
| c1ccc(-c2n[nH]c3c2CCCc2ccccc2-3)cc1 | -12% (inactive) |
| O=C1NC(=O)c2c(Br)c(Br)c(Br)c(Br)c21 | 9.6% (inactive) |
| CCOC(=O)/C(F)=C/c1cccc([N+](=O)[O-])c1 | 10.1% (inactive) |
| Nc1cc(Cl)cc2[nH]c(=O)c3cc(Cl)ccc3c12 | 5.35% (inactive) |
| O=C1N=C2SCCCN2C1(c1ccccc1)c1ccccc1 | -7% (inactive) |
| COC(=O)Nc1nc2ccc(C3c4c(n[nH]c4C)CC(C)(O)C3C(C)=O)cc2[nH]1 (configuration not stated) | -6.5% (inactive) |
| O/N=C1\c2ccccc2-c2cccc(I)c21 | 1.5% (inactive) |
| O=C1C(c2ccccc2)=C(c2ccccc2)C(c2ccc(Sc3ccc(C4=C(c5ccccc5)C(=O)C(c5ccccc5)=C4c4ccccc4)cc3)cc2)=C1c1ccccc1 | 15.7% (inactive) |
| O=C(O)/C=C/C=C/c1ccc(Cl)cc1 | -14% (inactive) |
| CSc1ccccc1C(C)(C)O | -29.8% (inactive) |
| CCCNc1ccc2c(c1)C(=O)c1ccccc1-2 | -6.2% (inactive) |
